The values that follow come from PubChem BioAssay (Tox21).

A short description of experiment [1]: qHTS assay to identify small molecule antagonists of the estrogen receptor alpha (ER-alpha) signaling pathway using the BG1 cell line in the presence of 0.1 nM 17-beta-estradiol - cell viability counter screen (AID 1259241). Further: nearly all actives have a fitted effect of over 40% in size. Further: potency means the concentration at half of the fitted maximal effect. The method in brief:
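Estradiol-stimulated (0.1 nM) VM7Luc4E2 cells exposed to compounds 22 hr; viability measured by fluorescence of cleaved CellTiter-Fluor substrate after 30 min.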
On the technique in general: In qHTS, concentration-response curves come from the screen itself.

Experiment [2] concerns the target Estrogen receptor (Homo sapiens) (UniProt P03372). The experiment is described as follows: qHTS assay to identify small molecule antagonists of the estrogen receptor alpha (ER-alpha) signaling pathway using the BG1 cell line in the presence of 0.1 nM 17-beta-estradiol (AID 1259244). Further: nearly all actives have a fitted effect of over 50% in size. Further: potency means the concentration at half of the fitted maximal effect. The method, boiled down: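 Reporter is a stably transfected luciferase under four estrogen responsive elements in VM7Luc4E2 cells expressing native full-length ER-alpha; inhibition of 0.1 nM (final) 17beta-estradiol-driven signal over 22 h is read by luminescence.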

The nature of experiment [3]: qHTS assay to identify small molecule HDAC inhibitors (AID 1259364). Further: potency means the concentration at half of the fitted maximal effect.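 Further: wild-type HCT-116 cells with endogenous class I/II HDAC activity; nearly all actives have a fitted effect of over 45% in size.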 The method in brief:
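Quantitative high-throughput format: overnight-seeded HCT-116 cells got compounds for 2 hr at 37C; HDAC-Glo I/II reagent added, 30 min RT, luminescence measured.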

Experiment [4] can be described thus: qHTS assay to identify small molecule HDAC inhibitors - cell viability counter screen (AID 1259365). Further: series mostly up to about 92 µM; nearly all actives have a fitted effect of over 50% in size. The method in brief:
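After overnight seeding at 1,500 cells per well, wild-type HCT-116 cultures took up compounds in DMSO for 2hr at 37 C. Viable cell content came from luminescence with CellTiter-Glo.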

Experiment [5] can be described thus: qHTS assay to identify small molecule agonists of the sonic hedgehog signaling (Shh) pathway - cell viability counter screen (AID 1259366). Further: nearly all actives have a fitted effect of over 50% in size. Further: potency means the concentration at half of the fitted maximal effect. The method, boiled down:
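Same-well cytotoxicity read. Gli1-Luc reporter 3T3 cells; compounds 24hr, 37C/5% CO2; CellTiter-Fluor fluorescence.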

Experiment [6] in a line: qHTS assay to identify small molecule antagonists of the sonic hedgehog signaling (Shh) pathway - cell viability counter screen (AID 1259367). Further: nearly all actives have a fitted effect of over 55% in size. Further: potency means the concentration at half of the fitted maximal effect. The method in brief: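 Conditioned medium drove Shh signaling in 3T3 Gli1-Luc cells exposed to compounds at 37C and 5% CO2. Viability was determined from CellTiter-Fluor fluorescence, with reagent incubated 1 hr after 23 hr of treatment.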

Experiment [7] in a line: qHTS assay to identify small molecule agonists of the sonic hedgehog signaling (Shh) pathway (AID 1259368; calls by dose curve;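 further: NIH/3T3-derived 3T3Gli1-Luc cells carrying a stable Gli1-driven firefly luciferase reporter; series mostly up to about 92 µM; nearly all actives have a fitted effect of over 15% in size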). The method, boiled down:
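Quantitative high-throughput format using a Gli1-driven firefly luciferase reporter line derived from NIH/3T3 cells. After a 24 hr compound treatment at 37 C and 5% CO2, luminescence reported Gli1 response element activity.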

A short description of experiment [8]: qHTS assay to identify small molecule antagonists of the sonic hedgehog signaling (Shh) pathway (AID 1259369; calls by dose curve; further: nearly all actives have a fitted effect of over 45% in size; further: potency means the concentration at half of the fitted maximal effect). The method in brief: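 Stable Gli1-Luc reporter NIH/3T3 clone; quantitative HTS in stimulated mode with conditioned medium. Luminescence measured after 24hr compound treatment at 37 C.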
The target of experiment [9] is Estrogen receptor beta (Homo sapiens) (UniProt Q92731). The experiment is described as follows: qHTS assay to identify small molecule agonists of the estrogen receptor beta (ER-beta) signaling pathway (AID 1259377; active means well fitted activation curve with a large enough effect in the signal ratio in the repeat runs, not every such curve was filed as active; the % refers to the signal ratio). The method in brief:
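Read-out: beta-lactamase FRET fluorescence. Cell line: ER-beta-UAS-bla HEK293T in 2% charcoal-stripped FBS. Exposure: 16 hr at 37C. Substrate step: 2 h at room temperature.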

Experiment [10] in a line: qHTS assay to identify small molecule agonists of the androgen receptor (AR) signaling pathway in the presence of an antagonist - cell viability counter screen (AID 1259379). Further: nearly all actives have a fitted effect of over 25% in size. Further: potency means the concentration at half of the fitted maximal effect. The method, boiled down: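 Nilutamide-containing (3.0uM final) MDA-kb2 cultures, 3,000 cells/well, were treated with compounds across 15 concentrations. After 16 hr at 37C with no CO2, cell viability was determined by CellTiter-Fluor fluorescence in the luciferase assay wells.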

Experiment [11] in a line: qHTS assay to identify small molecule agonists of the estrogen receptor beta (ER-beta) signaling pathway - cell viability counter screen (AID 1259380). Further: nearly all actives have a fitted effect of over 30% in size. Further: potency means the concentration at half of the fitted maximal effect. The method in brief:
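Steps: plate ER-beta-UAS-bla HEK293T cells, rest 6 hr; add compounds in DMSO; incubate 16 hr at 37C, 5% CO2; add FRET substrate 2 hr; add CellTiter-Glo, wait 30 min at room temperature; read luminescence.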

Experiment [12] in a line: qHTS assay to identify small molecule antagonists of the estrogen receptor beta (ER-beta) signaling pathway - cell viability counter screen (AID 1259382). Further: nearly all actives have a fitted effect of over 55% in size. Further: potency means the concentration at half of the fitted maximal effect. The method in brief: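 Viability is scored by CellTiter-Glo luminescence (30 min, room temperature) in ER-beta-UAS-bla HEK293T wells already read for reporter fluorescence. Compound exposure lasts 16 hr at 37C alongside 1nM 17-beta-estradiol in charcoal-stripped serum medium.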

The target in experiment [13] is Estrogen receptor (Homo sapiens) (UniProt P03372). The experiment is described as follows: qHTS assay to identify small molecule agonists of the estrogen receptor alpha (ER-alpha) signaling pathway in the presence of an antagonist (AID 1259383; calls by dose curve; further: top concentration of the series differs between compounds; nearly all actives have a fitted effect of over 15% in size). The method in brief:
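Readout was ERE-driven luciferase luminescence in VM7Luc4E2 cells, which express full-length ER-alpha endogenously. Compounds were tested at 15 concentrations for 22hr alongside 10.0nM ICI-182,780 (final concentration).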

The nature of experiment [14]: qHTS assay to identify small molecule agonists or antagonists of the thyroid stimulating hormone receptor (TSHR) signaling pathway - wild type cell line counter screen (AID 1259384; calls by dose curve). The method in brief: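 Wild-type HEK293 cells were plated 18 h at 37 C/5% CO2, pin-dosed with compound plus Ro20-1724 medium, held 30 min at room temperature, then given cAMP-d2 and anti-cAMP-cryptate; fluorescence was read after 1 h. Fifteen concentrations, triplicate.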

Experiment [15] concerns the target Thyrotropin receptor (Homo sapiens) (UniProt P16473). The experiment is described as follows: qHTS assay to identify small molecule antagonists of the thyroid stimulating hormone receptor (TSHR) signaling pathway (AID 1259385; calls by dose curve; further: nearly all actives have a fitted effect of over 20% in size; further: potency means the concentration at half of the fitted maximal effect). The method in brief:
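TSHR-HEK293 cells were plated and held 18 h at 37C/5% CO2, then given compound plus Ro20-1724 and stimulated with TSH at 1.5 ng/mL final. After 30 min at room temperature, cAMP was detected with cAMP-d2/anti-cAMP-cryptate (1 h) by fluorescence.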

Experiment [16] can be described thus: qHTS assay to identify small molecule phospholipidosis (PLD) inducers (AID 1259344; active means well fitted curve in the direction sought with a large enough effect; an effect the other way counts as inactive or inconclusive). The method, boiled down:
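After 4 h attachment on collagen I, HepG2 cells were dosed with compound alongside LipidTOX Red, kept 24 h at 37 C, fixed, and imaged for lamellar phospholipid pits.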

For experiment [17], the target named is Estrogen receptor beta (Homo sapiens) (UniProt Q92731). The experiment is described as follows: qHTS assay to identify small molecule antagonists of the estrogen receptor beta (ER-beta) signaling pathway (AID 1259378; active means well fitted inhibition curve with a large enough effect in the signal ratio in the repeat runs, not every such curve was filed as active; the % refers to the signal ratio). The method, boiled down: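 ER-beta-UAS-bla HEK293T (GripTite) cells in 2% charcoal-stripped FBS medium were preincubated 6 hr at 37C, dosed with compound, then stimulated with 1 nM E2 (final) for 16 hr; beta-lactamase reporter read by B/G FRET fluorescence after 2 hr substrate loading.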
Chain of Estrogen receptor beta (Homo sapiens) (Q92731 whole entry, looked up): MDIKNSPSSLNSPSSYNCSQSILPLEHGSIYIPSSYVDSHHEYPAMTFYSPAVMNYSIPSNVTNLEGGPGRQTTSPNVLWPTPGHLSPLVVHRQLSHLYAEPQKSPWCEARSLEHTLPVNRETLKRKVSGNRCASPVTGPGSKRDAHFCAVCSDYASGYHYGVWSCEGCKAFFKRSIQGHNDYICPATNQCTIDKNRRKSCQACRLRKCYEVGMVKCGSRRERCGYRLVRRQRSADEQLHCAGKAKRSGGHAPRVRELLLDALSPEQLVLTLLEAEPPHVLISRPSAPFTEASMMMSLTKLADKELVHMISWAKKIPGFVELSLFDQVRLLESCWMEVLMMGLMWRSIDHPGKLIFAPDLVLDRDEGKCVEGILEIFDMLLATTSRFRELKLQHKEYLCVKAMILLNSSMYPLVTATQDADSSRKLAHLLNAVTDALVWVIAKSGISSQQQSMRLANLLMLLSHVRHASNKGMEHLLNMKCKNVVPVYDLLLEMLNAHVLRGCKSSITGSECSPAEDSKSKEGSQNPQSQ

Experiment [18] has as its target Androgen receptor (Homo sapiens) (UniProt P10275). The experiment is described as follows: qHTS assay to identify small molecule antagonists of the androgen receptor (AR) signaling pathway using the MDA cell line in the presence of 0.5 nM R1881 (AID 1259243). Further: potency means the concentration at half of the fitted maximal effect; nearly all actives have a fitted effect of over 50% in size. The method, boiled down: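 Antagonist mode quantitative HTS in MDA-kb2 MMTV-luciferase cells, agonist R1881 at 0.5 nM final, 16 hr exposure at 37C and 0% CO2, luminescent detection.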

Experiment [19] has the same target. The experiment is described as follows: qHTS assay to identify small molecule agonists of the androgen receptor (AR) signaling pathway in the presence of an antagonist (AID 1259381; calls by dose curve; further: nearly all actives have a fitted effect of over 15% in size). The method in brief:
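Reporter-gene luminescence from MDA-kb2 cells exposed 16hr at 37C (0% CO2) to 15-point compound titrations with 3.0uM final nilutamide as AR antagonist.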

Unmarked numbers belong to inactive results. Results filed as inconclusive are left out. Calls of active or inactive are those of the source. Unless noted, the call rests on the fitted dose curve; in most records, active means well fitted curve in the direction sought with a large enough effect in the repeat runs; inconclusive means weak or mixed curves; inactive means no such curve, though single readings can be large; an effect the other way counts as inactive or inconclusive.

Chain of Thyrotropin receptor (Homo sapiens) (P16473 whole entry, looked up): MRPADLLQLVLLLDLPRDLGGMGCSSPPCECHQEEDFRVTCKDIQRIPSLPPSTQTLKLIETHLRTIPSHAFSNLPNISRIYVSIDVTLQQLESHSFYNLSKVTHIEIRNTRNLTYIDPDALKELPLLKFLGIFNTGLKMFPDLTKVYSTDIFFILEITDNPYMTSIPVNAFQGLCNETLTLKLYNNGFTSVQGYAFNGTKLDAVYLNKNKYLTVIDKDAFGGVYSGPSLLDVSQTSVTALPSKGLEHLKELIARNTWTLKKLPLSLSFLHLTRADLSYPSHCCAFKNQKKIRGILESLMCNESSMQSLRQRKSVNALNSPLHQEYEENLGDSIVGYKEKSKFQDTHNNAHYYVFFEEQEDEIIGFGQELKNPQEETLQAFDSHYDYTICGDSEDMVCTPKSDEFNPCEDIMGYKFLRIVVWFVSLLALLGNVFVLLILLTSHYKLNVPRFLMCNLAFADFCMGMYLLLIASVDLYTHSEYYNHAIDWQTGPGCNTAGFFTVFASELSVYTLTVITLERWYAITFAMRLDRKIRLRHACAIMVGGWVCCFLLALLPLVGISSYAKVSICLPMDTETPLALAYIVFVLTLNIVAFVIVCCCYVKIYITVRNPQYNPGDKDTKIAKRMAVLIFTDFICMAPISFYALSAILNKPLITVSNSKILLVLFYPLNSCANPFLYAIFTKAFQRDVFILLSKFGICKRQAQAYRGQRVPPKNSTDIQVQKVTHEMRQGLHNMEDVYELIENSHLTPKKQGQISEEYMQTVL
Chain of Androgen receptor (Homo sapiens) (P10275 whole entry, looked up): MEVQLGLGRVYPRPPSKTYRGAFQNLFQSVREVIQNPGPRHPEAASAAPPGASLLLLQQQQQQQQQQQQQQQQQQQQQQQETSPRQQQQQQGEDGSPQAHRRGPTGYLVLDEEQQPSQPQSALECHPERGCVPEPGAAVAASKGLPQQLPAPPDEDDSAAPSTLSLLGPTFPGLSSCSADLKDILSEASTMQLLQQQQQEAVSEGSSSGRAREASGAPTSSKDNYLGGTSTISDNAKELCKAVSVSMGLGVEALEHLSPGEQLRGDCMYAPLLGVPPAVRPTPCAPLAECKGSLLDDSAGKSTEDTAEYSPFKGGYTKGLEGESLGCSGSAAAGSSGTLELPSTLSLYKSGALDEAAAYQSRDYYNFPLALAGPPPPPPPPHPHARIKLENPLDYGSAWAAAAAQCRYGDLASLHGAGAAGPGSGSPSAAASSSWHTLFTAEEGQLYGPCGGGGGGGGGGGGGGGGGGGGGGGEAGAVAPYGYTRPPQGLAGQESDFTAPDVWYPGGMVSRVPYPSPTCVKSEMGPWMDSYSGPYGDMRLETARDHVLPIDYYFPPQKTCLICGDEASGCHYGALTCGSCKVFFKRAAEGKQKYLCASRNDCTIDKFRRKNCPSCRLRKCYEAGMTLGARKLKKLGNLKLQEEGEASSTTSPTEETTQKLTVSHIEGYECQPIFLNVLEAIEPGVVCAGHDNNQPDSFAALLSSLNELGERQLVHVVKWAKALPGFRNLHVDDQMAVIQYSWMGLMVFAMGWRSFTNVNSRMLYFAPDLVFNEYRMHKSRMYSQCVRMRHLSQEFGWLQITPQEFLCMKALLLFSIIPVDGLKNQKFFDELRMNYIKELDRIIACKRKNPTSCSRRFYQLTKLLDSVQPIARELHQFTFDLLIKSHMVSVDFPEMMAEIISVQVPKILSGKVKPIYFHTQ
Chain of Estrogen receptor (Homo sapiens) (P03372 whole entry, looked up): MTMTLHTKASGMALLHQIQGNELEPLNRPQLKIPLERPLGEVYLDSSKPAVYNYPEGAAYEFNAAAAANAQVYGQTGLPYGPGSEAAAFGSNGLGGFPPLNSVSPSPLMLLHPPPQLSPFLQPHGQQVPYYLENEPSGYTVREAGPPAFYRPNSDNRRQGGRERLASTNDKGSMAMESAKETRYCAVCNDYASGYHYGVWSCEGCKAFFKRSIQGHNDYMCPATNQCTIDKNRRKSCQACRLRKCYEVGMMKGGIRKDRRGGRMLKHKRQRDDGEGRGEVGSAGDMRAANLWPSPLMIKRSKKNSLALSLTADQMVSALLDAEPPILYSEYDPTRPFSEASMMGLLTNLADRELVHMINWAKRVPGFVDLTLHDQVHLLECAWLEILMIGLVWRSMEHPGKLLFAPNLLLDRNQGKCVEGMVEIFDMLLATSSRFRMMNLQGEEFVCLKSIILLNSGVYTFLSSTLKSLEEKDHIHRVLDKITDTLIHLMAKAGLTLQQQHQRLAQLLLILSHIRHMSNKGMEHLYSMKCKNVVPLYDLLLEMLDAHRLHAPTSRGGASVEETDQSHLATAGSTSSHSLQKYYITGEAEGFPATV

Regarding `CNC(=O)c1ccccc1`, the Potency result in [1], in experiment [2], in [3], in [4], in experiment [5] and in [6] was “inactive” each time. Besides, the Potency entry in experiment [7], in experiment [8], in experiment [9], in experiment [10], in experiment [11] and in experiment [12] was “inactive” each time. In addition, the Potency entry in [13] and in experiment [15] was “inactive” each time. For the same molecule, the molecule was classed as inactive in experiment [14].
With `CC(=O)SC[C@@H](Cc1ccccc1)C(=O)NCC(=O)OCc1ccccc1`, the Potency entry in experiment [1], in experiment [2], in experiment [16], in experiment [3], in [5] and in [6] was “inactive” throughout. Besides, the Potency result in experiment [7], in experiment [9], in [17], in [10], in experiment [11] and in experiment [12] was “inactive” each time. The Potency result in [13] is “inactive”. Moreover, the molecule was classed as inactive in experiment [14]. Moreover, the Potency in experiment [15] was 23.7 µM (active).
`CSc1ccc(C(=O)c2[nH]c(=O)[nH]c2C)cc1`: the Potency result in [1], in experiment [2], in experiment [16], in experiment [3], in experiment [4] and in experiment [5] was “inactive” each time. The Potency entry in experiment [6], in [7], in experiment [8], in experiment [10], in experiment [11] and in [12] was “inactive” each time. Further, the Potency entry in experiment [13] and in [15] was “inactive” throughout. In [14], the outcome was inactive.
As for `OCc1c[nH]c2ccccc12`, the Potency entry in experiment [1], in experiment [16], in [3], in [4], in experiment [5] and in experiment [7] was “inactive” each time. Besides, the Potency result in [19], in [12], in experiment [13] and in experiment [15] was “inactive” throughout. Further, the values for the Potency in experiment [18] and in experiment [8] were 17.2 µM (active) and 30.6 µM (active), respectively. In addition, the outcome in [14] was inactive.
Turning to `Nc1ccc(N)c2ccccc12`, the Potency was 19.3 µM (active) in experiment [1]; 19.3 µM (active) in experiment [18]; 12.2 µM (active) in experiment [2]; 61.1 µM (active) in experiment [5]; 61.1 µM (active) in [6]; 12.2 µM (active) in experiment [8]. Further, the Potency in experiment [10] is 61.1 µM (active); in [11], 24.3 µM (active); in experiment [12], 27.3 µM (active). Also, the Potency entry in experiment [3], in experiment [7], in experiment [19] and in experiment [13] was “inactive” each time. Further, the molecule was classed as inactive in experiment [14].
As to `COc1cccc2c1C(=O)c1c(O)c3c(c(O)c1C2=O)C[C@@](O)(C(=O)CO)C[C@@H]3O[C@H]1C[C@H](N)[C@H](O[C@@H]2CCCCO2)[C@H](C)O1`, the Potency in experiment [1] was 13.3 µM (active); in experiment [18] it was 2.11 µM (active); in experiment [3], 11.9 µM (active); in experiment [5], 11.9 µM (active); in experiment [6] it was 11.9 µM (active). Also, the Potency entry in [2], in experiment [16], in [4], in experiment [7], in experiment [19] and in [13] was “inactive” throughout. The call in [14] was inactive.
For the molecule `CNCc1cc(F)ccc1Oc1ccc(Cl)c(Cl)c1`, the Potency result in experiment [1], in [3], in experiment [4], in experiment [7], in experiment [9] and in experiment [13] was “inactive” in each case. In experiment [15], the Potency entry is “inactive”. Further, the Potency in experiment [2] was 54.5 µM (active); in experiment [8] it was 12.2 µM (active); in experiment [10], 54.5 µM (active); in [11], 27.3 µM (active). Besides, in experiment [14], the molecule was classed as inactive.
Turning to `CCCCCCCCCCCCCCCCCC[N+](C)(C)C`, the Potency result in [1], in [3], in experiment [7], in [19], in experiment [13] and in experiment [15] was “inactive” in each case. The Potency is 27.4 µM (active) in [18]; 54.6 µM (active) in experiment [2]; 68.8 µM (active) in experiment [5]; 0.274 µM (active) in experiment [8]; 61.3 µM (active) in experiment [10]; 27.4 µM (active) in [11]. For the same molecule, in experiment [12], the Potency is 30.7 µM (active). Also, in [14], the call was inactive.
